Results as given in the supplement of paper PMC6555819.

Legend:
Assay in all cases: PBM binding z-score (relative to random genomic background probes); higher = stronger binding; sequences stand for … in GC…GCGATTGACAGCGTAGAATGAAGG
[1] = tested on: PPARg:RXRa DBDmut IVT, anti-RXR (DBD mutation: RXRa K156A/R161A, NR concentration 270 nM, RXRa partner concentration 90 nM)
In short: (§1)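 Each nuclear receptor dimer, without ligand, was incubated for 1 h on custom Agilent 4×180K protein-binding microarrays. Binding was detected with antibodies against each partner (one per run), and scanned fluorescence was regression-normalized. The binding z-scores are referenced to random human genomic background probes.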

[2] = tested on: PPARg:RXRa IVT, anti-PPARg (NR concentration 270 nM, RXRa partner concentration 90 nM)
In short: as §1

[3] = tested on: PPARg DBDmut:RXRa IVT, anti-PPARg (DBD mutation: PPARg1 K132A/R137A, NR concentration 270 nM, RXRa partner concentration 90 nM)
In short: as §1

[4] = tested on: PPARg DBDmut IVT, anti-PPARg (DBD mutation: PPARg1 K132A/R137A, NR concentration 270 nM)
In short: as §1

[5] = tested on: PPARg homodimer (NR concentration 180 nM)
In short: as §1

[6] = tested on: PXR:RXRa (NR concentration 270 nM, RXRa partner concentration 90 nM)
In short: as §1

[7] = tested on: PXR homodimer (NR concentration 270 nM)
In short: as §1

[8] = tested on: RARa:RXR (NR concentration 270 nM, RXRa partner concentration 90 nM)
In short: as §1

[9] = tested on: RARa homodimer (NR concentration 270 nM)
In short: as §1

[10] = tested on: RARb:RXRa (NR concentration 270 nM, RXRa partner concentration 90 nM)
In short: as §1

Row | Sequence | PBM binding z-score [1] | PBM binding z-score [2] | PBM binding z-score [3] | PBM binding z-score [4] | PBM binding z-score [5] | PBM binding z-score [6] | PBM binding z-score [7] | PBM binding z-score [8] | PBM binding z-score [9] | PBM binding z-score [10]
1 | TCTGCTAGGTCAGTTGATCAGCTAACGAGCTGCC | 2.51 | 2.27 | 0.428 | -0.296 | -0.547 | 0.199 | -0.78 | 0.424 | -1.32 | 3
2 | GTACCATGGTGAATAGGTCGTTGATGAGTAGGCG | 0.107 | 0.275 | -0.162 | 0.3 | 0.352 | 0.151 | -0.347 | 0.29 | -0.148 | 0.41
3 | ATCTCTAGGTAAAGTTCACTGAAAGATCGATAGA | 2.42 | 3.28 | 2.5 | 1.51 | 2.51 | 3.54 | 2.92 | 2.82 | 1.43 | 3.51
4 | ATACCAAGGTGAGCGTGAGGTCGTTGATACTAAC | 1.54 | 2.2 | 0.262 | -0.46 | 0.827 | 3.26 | 0.571 | 2.34 | 0.154 | 1.97
5 | CCTACTGGGCAATTCAGAGGTCATTGATCATATG | 1.37 | 1.97 | 0.00726 | -0.498 | 2.09 | 4.71 | 2.44 | 4.45 | 0.887 | 2.82
6 | GCTGCTAGGTCAACTGATGGTCAGCTGAAGCTCG | 4.69 | 3.93 | -0.679 | -0.202 | 1.06 | 1.45 | -0.515 | 2.72 | -0.515 | 4.31
7 | ATATGTAGGTTAAGGGTAATTCAGGTTGGTTCGC | 7.67 | 7.16 | 1.52 | 1.87 | 2.15 | 1.74 | 1.44 | 1.63 | 2.31 | 1.69
8 | TCTCGGAGGACAGGAAAGGTCAGAGCTCGACATC | 1.51 | 0.852 | -0.54 | -0.498 | 2.25 | 3.36 | 0.759 | 3.62 | 0.692 | 3.9
9 | GCTATTAGTTGTAAGGGCAACCGAATGATTCTCG | 0.378 | 0.518 | 0.0721 | 0.01 | 0.811 | 0.273 | 0.159 | 0.496 | 0.359 | 1.41
10 | GATACAGGGTCAGCTAGAGGACAGAGTATGGAAA | 1.12 | 2.33 | 0.573 | 0.147 | 2.5 | 3.17 | 0.27 | 4.99 | 0.599 | 4.34
11 | CCTAGCAGGCCAGGGTCACTGAAGCATTTCGCTT | 0.0332 | 1.16 | -1.43 | -1.48 | 1.08 | 3.04 | -0.468 | 3.83 | -0.64 | 2.55
12 | ATATGTAGGTTACATCCGGGTCGTTCAGGCTATG | 7.59 | 7.22 | 2.21 | 1.61 | 1.23 | 1.64 | 0.721 | 1.35 | 0.787 | 1.49
13 | GGAACGAGGGGAAAGTTGATAGCATCTGTCGACG | 1.59 | 1.99 | 0.258 | -1.07 | 0.339 | -0.114 | -0.142 | -0.0298 | 0.277 | 0.213
14 | TCTTGTAGATCAAGGGTTAAGAAAGCCGAAGCCT | 1.55 | 2.33 | 0.632 | -0.0594 | 1.12 | 0.471 | -0.23 | 1.06 | -0.354 | 0.694
15 | CCTTACGGGTCACGAGGTTATGGCACGACGAGCG | 3.69 | 5.37 | 1.26 | 0.892 | 2.01 | 4.16 | 0.0957 | 5.67 | 0.689 | 4.51
16 | CCTGCTAGGTCAATGTTCAGCTAAAGCAGCTCGC | 4.27 | 3.55 | -0.21 | -0.461 | 1.39 | 0.795 | -0.474 | 1.54 | -0.305 | 3.8
17 | CCTACTGGGCCACCAGGTCATTGATATCAACGTT | 4.8 | 6.19 | -0.327 | -0.298 | 1.02 | 1.73 | 0.656 | 1.75 | 0.342 | 1.98
18 | AGAACGAGGGCAATGAGTTGATAACACGGGTGGC | 2.99 | 2.45 | -0.222 | 0.293 | -0.128 | 1.53 | 4.8 | 0.19 | -0.633 | 2.05
19 | ATCTCTAGGTAAGACTCAGTTCAGTGGAGAACGC | 1.76 | 1.05 | 0.655 | 0.595 | 1.2 | 1.32 | 1.24 | 0.355 | 0.601 | 0.727

Row | Sequence | PBM binding z-score [1] | PBM binding z-score [2] | PBM binding z-score [3] | PBM binding z-score [4] | PBM binding z-score [5] | PBM binding z-score [6] | PBM binding z-score [7] | PBM binding z-score [8] | PBM binding z-score [9] | PBM binding z-score [10]
20 | TGAATGAGGTTAAAGATCTGGGAACGTGGCGTCG | 2.25 | 2.86 | 1.17 | -0.223 | 0.811 | 1.19 | -0.0436 | 1.8 | -0.239 | 1.93
21 | TCTTGTAGATCAAGCAGGTTAAGAAAGCCTGAGT | 1.72 | 0.78 | 0.218 | 0.401 | 0.138 | 0.519 | 0.388 | 0.546 | -0.0455 | 0.228
22 | AATACAGGGTCATCGTAGACCAGAGTACGCACAG | 3.19 | 4.37 | 1.62 | 0.874 | 2.94 | 4.27 | 0.967 | 5.09 | 1.49 | 4.3
23 | TCTTGTAGATCAAGCAGGCTAAGAAAGCCTGAGT | 1.46 | 0.173 | -0.469 | 1.11 | -0.6 | -0.424 | -0.306 | -0.588 | -1.2 | -0.756
24 | GCTCGGAGGACAAGGTCAGAGCATTGTCCGTAGA | -0.234 | 0.996 | -1.46 | -0.733 | 0.964 | 1.69 | -0.0134 | 2.26 | -0.974 | 3.38
25 | ACAGACAGGTGAGTGAAGGTAACTTAGCTGGACG | 0.507 | 0.549 | -0.0823 | -0.397 | 0.206 | -0.213 | -0.19 | 0.132 | -0.0854 | 0.486
26 | CCTACTGGGCCAAAAAGGTCATTGAGGCCGATAA | 3.53 | 3.88 | -0.547 | -0.0751 | 2.79 | 5.38 | 10.7 | 5.6 | 2.12 | 3.8
27 | ACTATTAGTTGAGTCGAGGGCAACCGATAGGTTG | 0.363 | 0.962 | 0.679 | 0.368 | 0.693 | 1.34 | 0.315 | 0.785 | 0.945 | 1.14
28 | CCTACTGGGCCAGGAAAGGTCATTGATTCAGTGA | 2.65 | 3.05 | -0.225 | -1.01 | 2.36 | 4.78 | 0.786 | 4.87 | 0.0596 | 3.71
29 | TCTATTAGTTGATTAGGGCAACCGCAACAGCGGA | 2.2 | 1.59 | 0.83 | 0.659 | 0.498 | 0.281 | 0.274 | 0.408 | 0.676 | 0.729
30 | CGAAGTAGGTCATCCAGGACAGTGAATACATTGA | 8.36 | 8.63 | 3.1 | 2.28 | 2.17 | 2.56 | 1.49 | 3.08 | 0.771 | 3.82
31 | TCTTGTGGATCAGCAGGTTAAGAAAGCTGGCCAA | 1.59 | 0.745 | -0.449 | 0.165 | 0.237 | 0.354 | -0.204 | 0.573 | 0.249 | 0.338
32 | GCTAGTTGATCAGTAAAAGGTCACACACCGGTCG | 0.158 | 1.96 | 0.246 | 0.272 | 2.88 | 4.83 | 0.914 | 5.64 | 2.24 | 3.89
33 | CTCGAAAGGTCGTGCTCAGGTTAGTATACCAAAC | 0.848 | 1.77 | 0.0664 | 0.423 | 2.46 | 3.94 | 0.392 | 4.55 | 0.346 | 4.09
34 | CGTCCAAGTTCAGCAGGTCAGTGAAAGCGACGTG | 0.444 | 0.339 | -0.163 | -0.669 | 1.77 | 2.59 | 1.6 | 2.38 | 0.583 | 3.75
35 | GCTGCTAGGTCCACTGATGGTCAGCTAAAGCTCG | 0.0704 | -0.423 | -1.19 | -1.02 | -1.01 | -0.525 | -1.03 | -0.598 | -1.55 | 0.403
36 | GCAGACAGGTGAGACGCAGGTAACTCAGGGTGGC | 0.0725 | 0.0836 | -0.435 | -0.858 | -0.513 | -0.282 | -0.385 | 0.154 | -0.0204 | 0.422
37 | GCGACTGGGGAAAAGCAGGTTACCATAAGGTTGG | 0.483 | 0.632 | -0.499 | -1.11 | 0.255 | -0.0375 | -0.35 | 0.407 | -0.675 | -0.16
38 | CAAACTAAGTCACGAAAGGTCAAAGTCGAATGAC | 2.8 | 3.64 | 0.905 | 0.93 | 3.63 | 6.08 | 2.1 | 6.41 | 1.43 | 4.83
